Inconclusive results are not listed. The source made the active and inactive calls. Unless noted, calls come from the whole dose curve; as a rule, active = well fitted curve in the direction sought with a large enough effect in the repeat runs; inconclusive = weak or mixed curves; inactive = no such curve, though single readings can be large; an effect the other way counts as inactive or inconclusive.
Columns and labels:
[1] = qHTS assay to identify aromatase inhibitors - cell viability counter screen (AID 743084);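 note: cells stimulated with testosterone during compound exposure; nearly all actives have a fitted effect of over 55% in size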
[2] = molecular target: Aryl hydrocarbon receptor (Homo sapiens) (UniProt P35869); test: qHTS assay to identify small molecule that activate the aryl hydrocarbon receptor (AhR) signaling pathway (AID 743085);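 note: HG2L7.5c1 human HepG2 liver cells with stably integrated DRE-driven firefly reporter; series mostly up to about 70 µM; nearly all actives have a fitted effect of over 15% in size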
Aryl hydrocarbon receptor (Homo sapiens), sequence (P35869 whole entry, looked up): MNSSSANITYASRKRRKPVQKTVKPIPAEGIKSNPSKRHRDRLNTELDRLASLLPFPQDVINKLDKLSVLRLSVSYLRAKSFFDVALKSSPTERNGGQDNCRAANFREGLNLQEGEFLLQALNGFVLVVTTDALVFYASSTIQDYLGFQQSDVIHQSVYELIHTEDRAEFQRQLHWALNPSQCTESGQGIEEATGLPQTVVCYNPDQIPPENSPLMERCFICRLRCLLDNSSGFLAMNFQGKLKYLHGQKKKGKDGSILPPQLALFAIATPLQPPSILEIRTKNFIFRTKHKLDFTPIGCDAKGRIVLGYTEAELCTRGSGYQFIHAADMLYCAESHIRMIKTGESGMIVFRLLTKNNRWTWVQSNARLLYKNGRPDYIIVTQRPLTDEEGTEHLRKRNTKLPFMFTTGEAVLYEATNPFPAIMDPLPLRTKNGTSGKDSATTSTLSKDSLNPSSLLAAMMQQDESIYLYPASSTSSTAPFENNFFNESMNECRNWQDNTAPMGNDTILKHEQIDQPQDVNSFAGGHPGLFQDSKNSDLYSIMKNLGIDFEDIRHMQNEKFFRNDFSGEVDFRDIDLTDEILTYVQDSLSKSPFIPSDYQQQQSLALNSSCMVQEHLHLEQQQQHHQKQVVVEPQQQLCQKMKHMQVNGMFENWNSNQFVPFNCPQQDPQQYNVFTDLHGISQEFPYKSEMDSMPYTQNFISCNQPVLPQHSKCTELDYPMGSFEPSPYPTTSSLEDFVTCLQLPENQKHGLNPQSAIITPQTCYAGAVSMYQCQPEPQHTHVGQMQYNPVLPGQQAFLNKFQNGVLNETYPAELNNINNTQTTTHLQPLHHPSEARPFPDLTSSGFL
Procedure, shortened: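 Luminescence read-out: ONE-Glo reagent, 30 min at room temperature, in HG2L7.5c1 HepG2 reporter cells treated 24 h at 37C. Viability was measured beforehand by CellTiter-Fluor fluorescence after 30 min at 37C.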

[3] = qHTS assay to identify small molecule that activate the aryl hydrocarbon receptor (AhR) signaling pathway - cell viability counter screen (AID 743086);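 note: HepG2 liver cells carrying the AhR DRE luciferase reporter; series mostly up to about 70 µM; nearly all actives have a fitted effect of over 45% in size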
Procedure, shortened: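 HepG2-AhR-luc (HG2L7.5c1) cells, 4000/well, were preincubated 5 h at 37C, exposed to compound in qHTS format for 24 hr at 37C, then given CellTiter-Fluor for 30 min; viability was read as fluorescence in the reporter wells.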

[4] = molecular target: Peroxisome proliferator-activated receptor gamma (Homo sapiens) (UniProt P37231); test: qHTS assay to identify small molecule agonists of the peroxisome proliferator-activated receptor gamma (PPARg) signaling pathway (AID 743094; active = well fitted activation curve with a large enough effect in the signal ratio in the repeat runs, not every such curve was filed as active; the % refers to the signal ratio)
Peroxisome proliferator-activated receptor gamma (Homo sapiens), sequence (P37231 whole entry, looked up): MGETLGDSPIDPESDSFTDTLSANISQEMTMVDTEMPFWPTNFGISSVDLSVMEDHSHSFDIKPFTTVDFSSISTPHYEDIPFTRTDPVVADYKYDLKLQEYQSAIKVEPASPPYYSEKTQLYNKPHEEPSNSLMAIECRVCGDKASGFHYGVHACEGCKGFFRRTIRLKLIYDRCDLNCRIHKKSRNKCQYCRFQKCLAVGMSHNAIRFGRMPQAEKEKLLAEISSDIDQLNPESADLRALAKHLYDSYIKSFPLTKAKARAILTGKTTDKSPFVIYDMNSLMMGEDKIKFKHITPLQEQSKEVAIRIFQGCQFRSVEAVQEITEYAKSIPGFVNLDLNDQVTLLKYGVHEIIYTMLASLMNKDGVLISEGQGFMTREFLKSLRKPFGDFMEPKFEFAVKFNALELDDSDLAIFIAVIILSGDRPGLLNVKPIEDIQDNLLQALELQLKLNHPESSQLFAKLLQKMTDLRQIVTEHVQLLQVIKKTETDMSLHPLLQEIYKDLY
Procedure, shortened: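 Agonism was assessed in a beta-lactamase reporter system, HEK293H cells with a stably integrated UAS-bla construct under PPARg control; the 17 h treatment at 37C preceded a 1 h room-temperature FRET substrate read.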

[5] = molecular target: Peroxisome proliferator-activated receptor gamma (Homo sapiens) (UniProt P37231); test: qHTS assay to identify small molecule antagonists of the peroxisome proliferator-activated receptor gamma (PPARg) signaling pathway (AID 743191; calls by dose curve; note: series mostly up to about 63 µM; nearly all actives have a fitted effect of over 30% in size)
Procedure, shortened: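 GeneBLAzer PPARg UAS-bla HEK293H cells carrying a UAS-driven beta-lactamase reporter were plated at 3000 cells/well, preincubated 5 h at 37C, then given compound for 17 h at 37C; LiveBLAzer B/G FRET substrate was read after 1 h at room temperature.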

[6] = qHTS assay to identify small molecule antagonists of the peroxisome proliferator-activated receptor gamma (PPARg) signaling pathway - cell viability counter screen (AID 743194); note: nearly all actives have a fitted effect of over 55% in size
Procedure, shortened: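 PPARg-UAS-bla HEK293H cells were plated, rested 5 h at 37 C, then treated with compounds plus rosiglitazone (50 nM final) for 17 h at 37 C; viability was then read by CellTiter-Glo luminescence after 30 min at room temperature.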

[7] = qHTS assay for small molecule agonists of the antioxidant response element (ARE) signaling pathway (AID 743202; active = well fitted activation curve with a large enough effect in the signal ratio in the repeat runs, not every such curve was filed as active; the % refers to the signal ratio)
Procedure, shortened: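 Following a 16 h, 37 C exposure of reporter HepG2 cells (ARE-driven beta-lactamase, 2,000 cells/well) to compounds, FRET substrate was applied for 2 h at room temperature and fluorescence intensity recorded.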

[8] = qHTS assay for small molecule agonists of the antioxidant response element (ARE) signaling pathway - cell viability counter screen (AID 743203; calls by dose curve; note: nearly all actives have a fitted effect of over 55% in size)
Procedure, shortened: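 ATP content via CellTiter-Glo luminescence served as the viability measure. Cells: ARE-bla HepG2, 2,000 per well. Exposure: 16 hrs, 37C/5% CO2.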

[9] = qHTS assay for small molecule activators of the heat shock response signaling pathway (AID 743210; active = well fitted activation curve with a large enough effect in the signal ratio in the repeat runs, with a control signal flat, not every such curve was filed as active; the % refers to the signal ratio; note: series mostly up to about 63 µM)
Procedure, shortened: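 Heat shock element–beta-lactamase HeLa reporter cells; qHTS with compounds for 5 h at 37 C; detection by FRET substrate fluorescence after 2.5 h at RT.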

[10] = qHTS assay for small molecule activators of the heat shock response signaling pathway - cell viability counter screen (AID 743209); note: nearly all actives have a fitted effect of over 50% in size
Procedure, shortened: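 Compounds dissolved in DMSO were added to overnight-plated HSE-bla HeLa cells and left 5 h at 37 C. Cell viability was quantified by luminescence using CellTiter-Glo.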

Measured: Potency

O=S1(=O)CCCC1
inactive: [1] | [2] | [3] | [4] | [5] | [6] | [7] | [8] | [9]

CCC(=O)OCCC(C)CCC=C(C)C (configuration not stated)
inactive: [1] | [2] | [3] | [4] | [5] | [6] | [8] | [9]

CCOC(=O)CC(CC(=O)OCC)(OC(C)=O)C(=O)OCC
inactive: [1] | [2] | [3] | [4] | [5] | [7] | [8] | [9]

CCCCCCCCC(=O)OCC
inactive: [1] | [2] | [3] | [4] | [5] | [6] | [7] | [8] | [10] | [9]

Cc1cccc(C(=O)O)c1[N+](=O)[O-]
inactive: [1] | [2] | [3] | [4] | [5] | [6] | [8] | [10]

NS(=O)(=O)c1cc2c(cc1Cl)NC(CC1CCCC1)NS2(=O)=O (configuration not stated)
inactive: [1] | [2] | [3] | [4] | [5] | [6] | [7] | [8] | [9]

COC(/C=C(\C)CCC=C(C)C)OC
inactive: [1] | [2] | [3] | [4] | [5] | [6] | [8] | [10] | [9]

CN(C)CCCNCCC#N
inactive: [1] | [2] | [3] | [4] | [5] | [6] | [7] | [8] | [9]

CC(C)(c1ccc(Oc2ccc3c(c2)C(=O)OC3=O)cc1)c1ccc(Oc2ccc3c(c2)C(=O)OC3=O)cc1
inactive: [1] | [2] | [3] | [4] | [6] | [7] | [8] | [10] | [9]

CCCCCCCCCCCCC1CO1 (configuration not stated)
inactive: [1] | [2] | [3] | [4] | [5] | [6] | [7] | [8] | [10] | [9]

CCCCCC(=O)OCC
inactive: [1] | [2] | [3] | [4] | [5] | [6] | [8] | [10] | [9]

CCC(=O)c1ccc(O)cc1
inactive: [1] | [2] | [3] | [4] | [5] | [6] | [8] | [10] | [9]

NCCc1ccn[nH]1
inactive: [1] | [2] | [3] | [4] | [5] | [6] | [8] | [9]

C[C@H](CCC(=O)NCC(=O)O)[C@H]1CC[C@H]2[C@@H]3[C@H](O)C[C@@H]4C[C@H](O)CC[C@]4(C)[C@H]3C[C@H](O)[C@]12C
inactive: [1] | [2] | [3] | [4] | [5] | [6] | [8] | [10] | [9]

Cc1nc(C)nc(N2C[C@@H](C)N(c3ccnc([C@@H](C)O)n3)[C@@H](C)C2)n1
inactive: [1] | [2] | [3] | [4] | [5] | [6] | [8] | [10]

Cn1c(=O)c2c(ncn2CC2OCCO2)n(C)c1=O
inactive: [1] | [2] | [3] | [4] | [6] | [7] | [8] | [10]

CCCCC(C)C(=O)O (configuration not stated)
inactive: [1] | [2] | [3] | [4] | [6] | [7] | [8] | [10] | [9]

CC(=O)c1ccc2c(c1)CCCC2
inactive: [1] | [2] | [3] | [4] | [6] | [7] | [8] | [10] | [9]

Nc1cc(S(=O)(=O)O)ccc1S(=O)(=O)O
inactive: [1] | [2] | [3] | [4] | [5] | [6] | [8] | [10] | [9]

CCCOCCOCCOCCO
inactive: [1] | [2] | [3] | [4] | [5] | [7] | [8] | [9]

CCS(=O)(=O)CCn1c([N+](=O)[O-])cnc1C
inactive: [1] | [2] | [3] | [4] | [6] | [7] | [8] | [10]

FC(F)(F)c1ccc(Cl)cc1Cl
inactive: [1] | [2] | [3] | [4] | [6] | [7] | [8] | [10] | [9]

CCCCCCCCCCCCC
inactive: [1] | [2] | [3] | [4] | [5] | [6] | [8] | [10] | [9]

Cc1ccccc1C
inactive: [1] | [2] | [3] | [5] | [6] | [7] | [8] | [10] | [9]

NS(=O)(=O)c1cc2c(cc1Cl)NC(C(Cl)Cl)NS2(=O)=O (configuration not stated)
inactive: [1] | [2] | [3] | [4] | [6] | [8] | [10]

COc1cc2c3cc1Oc1cc(ccc1O)C[C@@H]1c4c(cc(OC)c(O)c4Oc4ccc(cc4)C[C@@H]3N(C)CC2)CC[N+]1(C)C
inactive: [1] | [2] | [3] | [4] | [6] | [7] | [8] | [10] | [9]

CC1(N)CCC(C(C)(C)N)CC1 (configuration not stated)
inactive: [1] | [2] | [3] | [4] | [6] | [7] | [8] | [10] | [9]

NC(=O)NNC(N)=O
inactive: [1] | [2] | [3] | [4] | [8] | [10] | [9]

Reference: PubChem BioAssay (Tox21)
